Test results reported in PubChem BioAssay AID1159580 (chemical genetic matrix, 2015).
“And” between values parts separate entries of the source, which are not always exact repeats. Equal values may be shown once. The whole screen tested about 5,500 compounds, of which about 2,000 (36%) were called active. About 18% were inconclusive and are not listed. Rule as the data show it: active = normalized growth mostly below about 0.91 (no sharp cut-off); inconclusive = no clear call, values can overlap the other calls; inactive = mostly above about 0.92. The list shows a part of the results.

Assay: chemical genetic growth profiling, strain panel (AID 1159580);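 also: tested at 20 µM; growth read once vehicle control cultures reached saturation at 30 °C; 1 = growth at the plate median or of vehicle wells; lower values mean less growth of the strain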
Conditions: S. cerevisiae deletion strains, growth OD

Measured: normalized growth

O=c1[nH]cnc2nc[nH]c12
inactive: locus YAL021C, strain ccr4, stronger effect = lower value 1.04 | locus YAL026C, strain drs2, stronger effect = lower value 1.02 | locus YAL030W, strain snc1, stronger effect = lower value 1.03 | locus YBL061C, strain skt5, stronger effect = lower value 1.02 | locus YBR009C, strain hhf1, stronger effect = lower value 1.01 | locus YBR021W, strain FUR4, stronger effect = lower value 0.972 | locus YBR023C, strain chs3, stronger effect = lower value 1.01 | locus YBR171W, strain sec66, stronger effect = lower value 1.04 | locus YBR229C, strain ROT2, stronger effect = lower value 0.992 | locus YBR231C, strain swc5, stronger effect = lower value 1.02 | locus YBR279W, strain paf1, stronger effect = lower value 1.01 | locus YCL011C, strain gbp2, stronger effect = lower value 1.03 | locus YCL016C, strain dcc1, stronger effect = lower value 1.01 | locus YCL029C, strain bik1, stronger effect = lower value 0.977 | locus YCL061C, strain MRC1, stronger effect = lower value 1.01 | locus YCL069W, strain vba3, stronger effect = lower value 1.01 | locus YCR088W, strain abp1, stronger effect = lower value 1.02 | locus YDL005C, strain med2, stronger effect = lower value 1.02 | locus YDL035C, strain GPR1, stronger effect = lower value 1.01 | locus YDL040C, strain nat1, stronger effect = lower value 1 | locus YDL074C, strain BRE1, stronger effect = lower value 0.986 | locus YDL101C, strain DUN1, stronger effect = lower value 0.999 | locus YDL134C, strain PPH21, stronger effect = lower value 1 | locus YDL185W, strain tfp1, stronger effect = lower value 0.979 | locus YDL192W, strain arf1, stronger effect = lower value 0.994 | locus YDR001C, strain nth1, stronger effect = lower value 1.01 | locus YDR069C, strain doa4, stronger effect = lower value 1.04 | locus YDR101C, strain arx1, stronger effect = lower value 0.973 | locus YDR137W, strain rgp1, stronger effect = lower value 1.07 | locus YDR150W, strain NUM1, stronger effect = lower value 1 | locus YDR159W, strain sac3, stronger effect = lower value 1.03 | locus YDR162C, strain NBP2, stronger effect = lower value 1.04 | locus YDR195W, strain ref2 1.01 | locus YDR297W, strain sur2, stronger effect = lower value 1.04 | locus YDR318W, strain mcm21, stronger effect = lower value 0.984 | locus YDR334W, strain swr1, stronger effect = lower value 1.03 | locus YDR335W, strain msn5, stronger effect = lower value 1.02 | locus YDR388W, stronger effect = lower value 0.983 | locus YDR392W, strain spt3, stronger effect = lower value 1.01 | locus YDR502C, strain sam2, stronger effect = lower value 1 | locus YEL003W, strain gim4, stronger effect = lower value 1.01 | locus YEL037C, strain rad23, stronger effect = lower value 1.01 | locus YEL061C, strain CIN8 (second series), stronger effect = lower value 1.02 | locus YEL061C, strain CIN8, stronger effect = lower value 1 | locus YER015W, strain faa2, stronger effect = lower value 1.01 | locus YER016W, strain bim1, stronger effect = lower value 1.02 | locus YER110C, stronger effect = lower value 0.969 | locus YER111C, strain swi4, stronger effect = lower value 1.02 | locus YER155C, strain BEM2 (second series), stronger effect = lower value 1.02 | locus YER155C, strain BEM2, stronger effect = lower value 0.992 | locus YER167W, strain BCK2, stronger effect = lower value 0.982 | locus YFR010W, strain ubp6, stronger effect = lower value 1.03 | locus YGL078C, strain dbp3, stronger effect = lower value 0.986 | locus YGL086W, strain mad1, stronger effect = lower value 0.955 | locus YGL167C, strain pmr1, stronger effect = lower value 1.02 | locus YGL173C, strain kem1, stronger effect = lower value 1.03 | locus YGL227W, strain vid30, stronger effect = lower value 1.01 | locus YGL240W, strain doc1, stronger effect = lower value 1.01 | locus YGL248W, strain PDE1, stronger effect = lower value 1.01 | locus YGL253W, strain hxk2, stronger effect = lower value 1.02 | locus YGR135W, strain pre9, stronger effect = lower value 1.01 | locus YGR252W, strain gcn5, stronger effect = lower value 1.09 | locus YHR013C, strain ard1, stronger effect = lower value 1.05 | locus YHR027C, strain rpn1, stronger effect = lower value 1.01 | locus YHR030C, strain SLT2, stronger effect = lower value 0.989 and 1.05 | locus YHR079C, strain IRE1 (second series), stronger effect = lower value 0.975 | locus YHR079C, strain IRE1, stronger effect = lower value 1.02 | locus YHR094C, strain hxt1, stronger effect = lower value 0.974 | locus YHR129C, strain ARP1, stronger effect = lower value 0.996 | locus YHR142W, strain chs7, stronger effect = lower value 1.02 | locus YHR200W, strain rpn10, stronger effect = lower value 0.998 | locus YIL066C, strain RNR3, stronger effect = lower value 0.998 | locus YIL073C, strain SPO22, stronger effect = lower value 0.963 | locus YIL125W, strain kgd1, stronger effect = lower value 0.972 | locus YIR030C, strain dcg1, stronger effect = lower value 0.989 | locus YJL092W, strain hpr5, stronger effect = lower value 1.02 | locus YJL095W, strain BCK1 (second series), stronger effect = lower value 1.01 | locus YJL095W, strain BCK1, stronger effect = lower value 1.02 and 1.01 | locus YJL115W, strain asf1, stronger effect = lower value 1.02 | locus YJL129C, strain trk1, stronger effect = lower value 1.03 | locus YJL134W, strain LCB3, stronger effect = lower value 0.994 | locus YJL154C, strain vps35, stronger effect = lower value 1.02 | locus YJL164C, strain tpk1, stronger effect = lower value 1.01 | locus YJL166W, strain qcr8, stronger effect = lower value 1.01 | locus YJL168C, strain set2, stronger effect = lower value 0.977 | locus YJL187C, strain SWE1 (second series), stronger effect = lower value 1.01 | locus YJL187C, strain SWE1, stronger effect = lower value 1.02 | locus YJR043C, strain POL32, stronger effect = lower value 1.03
